Bioassay records from PubChem.
The list is not random: actives were taken first. Their share in the collection is about 10%.
G9a block = blocks human histone lysine methyltransferase G9a. hit rate 8.8% among 350,000. G9a H3K9 monomethylation, AlphaScreen, 2 h. Q96KQ7. Potency, µM (top dose mostly 102 µM), without a hit: at the top dose activity, negative = inhibition, most hits filed as inhibitors; also: potency is read from the fitted curve at half-maximal effect; % is scaled to controls: 0 for no effect and ±100 for the full control effect; nearly all actives have a fitted effect of over 75% in size
Target sequence (Q96KQ7 913-1193 limits assumed): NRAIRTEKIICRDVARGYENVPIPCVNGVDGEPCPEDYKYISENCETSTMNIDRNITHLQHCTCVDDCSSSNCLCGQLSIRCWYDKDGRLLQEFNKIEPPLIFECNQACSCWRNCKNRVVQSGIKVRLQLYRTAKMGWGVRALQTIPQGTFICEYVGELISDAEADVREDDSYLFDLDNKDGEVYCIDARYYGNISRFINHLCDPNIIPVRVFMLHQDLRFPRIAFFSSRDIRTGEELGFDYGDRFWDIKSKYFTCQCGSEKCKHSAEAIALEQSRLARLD
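Enzyme 20 nM + cpd, 15 min RT; add b-H3K9 pep 500 nM / SAM 20 uM; 2 h RT; anti-H3K9me1 Ab 0.5 ug/mL + SA donor / anti-rabbit acceptor beads 20 ug/mL each, 10 min; AlphaScreen read.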
BAZ2B inh = BAZ2B (human) inhibition; Q9UIF8; AlphaScreen BAZ2B-H3K14Ac peptide displacement; Potency, µM (titrated, usually from 114 µM), for the others: at the top dose activity change, negative = inhibition, most hits filed as inhibitors; hit rate 4.4% among 360,000; also: potency is read from the fitted curve at half-maximal effect; % is scaled to controls: 0 for no effect and ±100 for the full control effect; nearly all actives have a fitted effect of over 60% in size
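AlphaScreen displacement: compounds (up to 110uM) incubated 30 min at room temperature with a preformed 50 nM BAZ2B/50 nM biotinylated H3K14Ac peptide complex in PBS pH 7.4 with Tween-20. Donor and acceptor beads at 10 ug/mL final added, 20 min light-protected before reading.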
Six1-Eya2 inh = Six1/Eya2 interaction inhibition. hit rate 0.56% among 360,000. AID 651725. activity change, % (concentration not given with the values). Q15475+O00167. AlphaScreen GST-Six1/His-Eya2 binding, biochemical; hits give low values; in the data active = activity change below about -65%; inconclusive = mostly about -30% to -63%; also: % is scaled to controls: 0 for no effect and ±100 for the full control effect
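AlphaScreen luminescence read after one hour at 37 °C in darkness. Pin-transferred compounds met GST-Six1 and His-Eya2 protein (5X stock 250 nM/500 nM) plus glutathione donor and Ni-chelate acceptor beads (5X, 50 ug/mL).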
CtBP-E1A inh = blocks the CtBP interaction with E1A. AlphaScreen GST-E1A/His-CtBP binding, 1536-well; hits give low values. hit rate 0.49% among 340,000. AID 651724. activity change, % (no concentration beside the values); in the data active = activity change below about -65%; inconclusive = mostly about -30% to -63%; also: % is scaled to controls: 0 for no effect and ±100 for the full control effect
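GST-E1A and His-tagged CtBP (125 nM each as 5X stock) were preincubated with pin-transferred compound for 2 h at 37 °C in the dark, then glutathione donor and nickel acceptor beads were added for 1 h before AlphaScreen reading.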
JMJD2A Tudor = blocks the human JMJD2A Tudor domain; O75164; AlphaScreen JMJD2A-Tudor / H3K4me3 peptide binding; Potency, µM (top dose mostly 114 µM), for the others: top-dose activity change, negative = inhibition, hits mostly inhibitors; hit rate 4.4% among 390,000; AID 504339; also: potency is read from the fitted curve at half-maximal effect; % is scaled to controls: 0 for no effect and ±100 for the full control effect; nearly all actives have a fitted effect of over 50% in size
HP1b chromo inh = HP1-beta chromodomain-methylated histone interaction inhibition. hit rate 0.56% among 390,000. P83916. AID 540317. Potency, µM (series often up to 114 µM), for the others: at the highest dose activity change, negative = inhibition, hits mostly inhibitors. AlphaScreen HP1-beta / biotin-H3K9me3 peptide binding; also: potency is read from the fitted curve at half-maximal effect; nearly all actives have a fitted effect of over 70% in size
Target sequence (P83916 whole entry, looked up): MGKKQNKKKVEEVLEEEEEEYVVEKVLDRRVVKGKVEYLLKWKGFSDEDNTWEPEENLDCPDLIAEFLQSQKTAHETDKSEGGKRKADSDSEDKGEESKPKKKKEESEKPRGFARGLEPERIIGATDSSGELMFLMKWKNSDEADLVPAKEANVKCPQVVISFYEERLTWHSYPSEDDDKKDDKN
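HP1-beta protein (50 nM final) preincubated 30 min at room temperature with biotinylated H3(1-18)K9me3 peptide (50 nM) in PBS pH 7.4, 0.01% Tween-20, then compound added for 30 min. AlphaScreen streptavidin donor/nickel chelate acceptor beads (10 ug/mL final), 30 min dark, luminescence read.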
* marks the source's active call; other numbers are inactive results; ? = inconclusive; . = no result shown; ! = a repeat was not active; [ ] = remark or other dose. Unless noted, calls follow the shape of the dose curve; as a rule, active = well fitted inhibition curve with a large enough effect; inconclusive = small, poorly fitted or top-dose-only effect; inactive = no such curve, though single readings can be large or run the other way.

SMILES | G9a block | BAZ2B inh | Six1-Eya2 inh | CtBP-E1A inh | JMJD2A Tudor | HP1b chromo inh
C/C(CC(=O)Nc1cc(C)ccn1)=N\NC(=O)c1ccncc1 | ? | ? | -5 | -17 | -1% | 25%
CCC(C)/C=C(C)/C=C/C1=CC2=C(Cl)C(=O)C(C)(OC(C)=O)C(=O)C2=CO1 (centres undefined) | -45%[12.7 µM] | 25µM* | -28 | ? | 35µM* | ?
COc1ccccc1NC(=O)CCn1cnc2onc(-c3ccc(F)cc3)c2c1=O | 9%[59 µM] | 6% | . | . | 1% | 43%
CC(=NCCCn1ccnc1)c1c(O)n(Cc2ccccc2)c(=O)[nH]c1=O | -8% | ? | -2 | -3 | -19% | 36%
CC(C)CN1CC2(CCN(C(=O)Oc3ccccc3)CC2)C1 | 0%[12.7 µM] | . | . | . | . | .
CC(C)(N)Cc1ccc(Cl)cc1 | 12%[59 µM] | . | . | . | . | .
COc1cc(C2c3cc4c(cc3C(O)C3COC(=O)C23)OCO4)cc(OC)c1O (centres undefined) | -32%[2.33 µM] | . | . | . | . | .
Cc1cc(C)cc(N2C(=O)NC(=O)/C(=C\c3cccn3-c3ccc(Cl)cc3)C2=O)c1 | -24%[59 µM] | -4% | -3 | 1 | -9% | 16%
O=C(O)CN1C(=O)CN=C(c2ccccn2)c2cc(Cl)ccc21 | -32% | 50µM* | -27 | . | 25µM* | 49%
CCN1C[C@@]2(COC)C3[C@@H](OC)C4[C@@H]1C3([C@@H]1C[C@]3(O)[C@H](OC(=O)c5ccccc5)[C@@H]1[C@]4(OC(C)=O)[C@@H](O)[C@@H]3OC)[C@H](OC)C[C@H]2O | 21%[59 µM] | . | . | . | . | .
O=C1NC(=O)C2(Cc3ccccc3N3CCOCC32)C(=O)N1c1ccccc1 (centres undefined) | -4% | 0% | 4 | 5 | -14% | 13%
CN1C(=O)NC(=O)[C@]2(Cc3ccccc3N3CCN(c4ccccc4)CC32)C1=O (some centres undefined) | 3.2µM* | -28% | -28 | -26 | -33% | 11%
CCC(COC(=O)c1cc(OC)c(OC)c(OC)c1)(c1ccccc1)N(C)C (centres undefined) | -45%[2.33 µM] | -38% | -3 | -19 | 50µM*! | -7%
C/C=C1\C[C@H](C)[C@@](O)(CO)C(=O)OCC2=CCN3CC[C@@H](OC1=O)[C@@H]23 | 37%[21.5 µM] | . | . | . | . | .
OC(CCNCCc1c[nH]c2ccccc12)C(F)(F)F (centres undefined) | 5% | -9% | -2 | 4 | -3% | 32%
COc1cccc(CN2CCc3nc(N4CCN(c5ncccn5)CC4)ncc3C2)c1 | -1%[12.7 µM] | 40µM* | . | . | 63µM* | -7%
CCN(CC)CCCN=C(C)c1c(O)n(C2CCCCC2)c(=O)[nH]c1=O | -1%[12.7 µM] | 7% | 3 | 2 | -13% | 21%
CCOC(=O)N1CCC(NC(=O)CCc2nc(C3=CCN(C)CC3)no2)CC1 | ? | 79µM* | 25 | 2 | -6% | 13%
O=C(CN1CCOCC1)c1ccc(Br)cc1 | ? | -16% | -3 | -8 | 79µM* | 22%
O=c1oc(Cl)c(Cl)c2ccccc12 | 6.7µM* | ? | -1 | 5 | ? | -11%
CCOC(=O)N1CC(C)N(/[N+]([O-])=N/Oc2ccc([N+](=O)[O-])cc2[N+](=O)[O-])CC1C (centres undefined) | . | . | . | . | 89µM* | -12%
c1ccc2nc3ccccc3nc2c1 | 45µM* | -3% | -4 | ? | -23% | 41%
Oc1cc2c(cc1O)[C@H]1c3ccccc3CN[C@@H]1CC2 | 2.5µM* | ? | . | . | . | .
O=C(Oc1cncc(Cl)c1)c1sccc1Cl | . | . | ? | 6 | 19% | 73%
CC(OC(=O)COc1ccc(Nc2ccccc2)cc1)C(=O)N(C)c1ccccc1 (centres undefined) | 40µM* | 22µM* | ? | ? | 35µM* | ?
SMILES | G9a block | BAZ2B inh | Six1-Eya2 inh | CtBP-E1A inh | JMJD2A Tudor | HP1b chromo inh
O=c1c2cc([N+](=O)[O-])ccc2nc(CN2CCOCC2)n1-c1ccccc1F | 2.8µM* | -36% | . | . | . | .
Cc1cccc(C)c1N1CCN(c2c(C)cccc2C)CC1 | 40µM* | 9% | -5 | 6 | 3% | 71%
O=C(O)c1cc2ccccc2oc1=O | ? | 7% | 7 | 2 | -16% | 24%
Cc1ccc(C2CC(=O)C(C=NCCN3CCN(C(=O)Cc4ccccc4)CC3)=C(O)C2)cc1 (centres undefined) | ? | 6% | 13 | 9 | 2%[57.1 µM] | 17%
COc1ccc2c(c[n+](C)c3c4cc5c(cc4ccc23)OCO5)c1OC | 17µM* | . | . | . | . | .
Cc1cc(C(=O)C[N+]23CCN(CC2)CC3)c(C)n1-c1ccc(Br)cc1 | ? | 79µM* | -17 | -6 | -19% | 4%
CC1CCCN(C(=O)C2CCC(CNc3c(N4CCCCC4)c(=O)c3=O)CC2)C1 (centres undefined) | -8%[59 µM] | 1% | 7 | -12 | -3%[11.4 µM] | 58%
CCCCN1CCS(=O)(=O)N(Cc2ccccc2Br)CC(C(=O)OC)C1 (centres undefined) | . | . | 1 | -2 | -11% | 97%
Cc1oc(-c2cccc(Cl)c2)nc1CN1CCC(C(=O)NCCCN2CCN(c3cccc(Cl)c3)CC2)CC1 | ? | 28µM* | . | . | 32µM* | -8%
COc1ccc(C[C@H]2c3cc(OC)c(OC)cc3CCN2C)cc1OC | 16%[21.5 µM] | . | . | . | . | .
Cc1cc([N+](=O)[O-])c(Cl)cc1NC(=O)C(C)C | 23%[59 µM] | 7% | -5 | 0 | 1% | 30%
Cc1cccc(-n2c(C)n[nH]c2=S)c1C | ? | 5% | 6 | 0 | 45µM* | 45%
Cc1ccc(-c2nnc(Nc3ccc(O)cc3)c3ccccc23)cc1S(=O)(=O)N1CCOCC1 | 4%[59 µM] | -20% | . | . | ? | 13%
CC1CCN(C(=O)c2ncn(C)c2C(=O)N2CCC(C)CC2)CC1 | . | . | 0 | 2 | 22µM* | 13%
Cc1cc(C)nc(NS(=O)(=O)c2ccc(N=Cc3c(O)n(C)c(=O)n(C)c3=O)cc2)n1 | 10%[59 µM] | -9% | 5 | -6 | -20% | 37%
CCCCOc1ccc(C(C)=O)cc1Cc1c(O)[nH]c(=S)[nH]c1=O | -7%[0.501 µM] | -3% | 3 | . | -30% | 6%
NC(Cc1ccccc1)c1nc2ccccc2[nH]1 (centres undefined) | ? | ? | -14 | -6 | ? | 60%
C[N+]1(C)CCC(OC(=O)C(c2ccccc2)c2ccccc2)CC1 | 6.7µM*! | . | 3 | 2 | ? | 17%
Nc1nonc1C(=O)N/N=C/c1ccc([N+](=O)[O-])o1 | 50µM* | 56µM* | ? | 0 | ? | ?
CC(=NCCc1ccccc1)c1c(O)n(C)c(=O)n(C)c1=O | -6%[59 µM] | -1% | -16 | 1 | 0% | 50%
CC1(C)CC(=O)C(C=NCCN2CCN(C(=O)Cc3ccc(F)cc3)CC2)=C(O)C1 | 35µM* | 7% | 4 | 7 | -7% | 56%
CCCC[N+]12CCC(CC1)C(=C(c1ccccc1)c1ccccc1)C2 | 10µM* | 50µM* | 10 | 3 | ? | ?
O=C1CC=C2C3CC4N(CCC45c4ccccc4N1C25)CC3=CCO (centres undefined) | . | . | -1 | 8 | -8% | 34%
